Results from the supplement of paper PMC10981050.
“And” between values parts separate entries of the source, which are not always exact repeats. Identical values can stand only once. Counter-ions that a name gives are not always drawn.

Tests used:
Test in all cases: cell viability relative to vehicle control; higher = less cytotoxic
Details in all cases: 10 µM
[1] = system: K562
Procedure, shortened: (§1)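 Screening covered the Selleck bioactive, kinase and epigenetic probe libraries, less identity-inconsistent compounds, on CRISPR-edited mutant clones and isogenic wild-type clones of four leukaemia lines. Cells, at 2000 per well in 50 µL medium, received a single 10 µM acoustically dispensed dose. After 48 h the supernatant was removed and CellTiter-Glo luminescence was read. Viability was analysed in Genedata Screener as percent of the on-plate vehicle control.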

[2] = system: MARIMO
Procedure, shortened: as §1

[3] = system: MOLM14
Procedure, shortened: as §1

[4] = system: OCI-AML2
Procedure, shortened: as §1

Row | Structure (SMILES) | cell viability ([1]; SRSF2 genotype: SRSF2 P95H/wt) | cell viability ([1]; SRSF2 genotype: SRSF2 wt/wt) [%] | cell viability ([2]; SRSF2 genotype: SRSF2 P95H/wt) [%] | cell viability ([2]; SRSF2 genotype: SRSF2 wt/wt) [%] | cell viability ([3]; SRSF2 genotype: SRSF2 P95H/wt) [%] | cell viability ([3]; SRSF2 genotype: SRSF2 wt/wt) [%] | cell viability ([4]; SRSF2 genotype: P95H/wt) [%] | cell viability ([4]; SRSF2 genotype: wt/wt) [%]
1 | O=C(NCc1ccncc1)C12CC3CC(C1)CC(c1ccc(Cl)cc1)(C3)C2 | 73.1% and 84.6% | 72.3 | 75.4 | 74.2 | 61 | 57.4 | 64.5 | 55.1
2 | COc1cc(OCc2cccc(-c3ccccc3)c2C)cc(OC)c1CN1CCCC[C@H]1C(=O)O [PD-1/PD-L1 inhibitor 1] | 87.3% and 92.7% | 100 | 83.7 | 85.2 | 89.8 | 95.3 | 68.2 | 73.2
3 | OC[C@H]1O[C@H](OC[C@H]2O[C@H](OC[C@H]3O[C@H](O[C@]4(CO)O[C@H](CO)[C@@H](O)[C@@H]4O)[C@H](O)[C@@H](O)[C@@H]3O)[C@H](O)[C@@H](O)[C@H]2O)[C@H](O)[C@@H](O)[C@H]1O [Stachyose] | 106% and 100% | 99.7 | 102 | 109 | 97.3 | 105 | 94.5 | 93.5
4 | O=S(=O)(c1cccc2cnccc12)N1CCCNCC1 [Fasudil HCl (HA-1077)] | 97.2% and 90.4% | 94 | 81.6 | 92.8 | 75 | 94.4 | 70.3 | 75.3
5 | CN1[C@@H]2CC[C@H]1C[C@@H](OC(=O)c1c[nH]c3ccccc13)C2 [Tropisetron HCl] | 97.5% and 100% | 96.6 | 102 | 102 | 104 | 102 | 101 | 105
6 | C=CCc1cc(OC)c(O)c(C(=O)NCCO)c1 [Alibendol] | 100% and 103% | 103 | 98.2 | 104 | 98.2 | 102 | 100 | 112
7 | CCN1CC(CCN2CCOCC2)C(c2ccccc2)(c2ccccc2)C1=O (stereo not given) [Doxapram HCl] | 104% and 111% | 112 | 112 | 111 | 104 | 109 | 111 | 95.4
8 | CCCCCCCCCCCCCCCC(=O)N[C@@H](CCSC)C(=O)NCC(=O)N[C@@H](Cc1ccc(O)cc1)C(=O)N[C@@H](CCC(N)=O)C(=O)N[C@@H](CCCCN)C(=O)N[C@@H](CCCCN)C(=O)N[C@@H](CC(C)C)C(=O)N[C@@H](CCCNC(=N)N)C(=O)N[C@@H](CO)C(=O)N[C@@H](CCSC)C(=O)N[C@H](C(=O)N[C@@H](CC(=O)O)C(=O)N[C@@H](CCCCN)C(=O)N[C@@H](Cc1ccc(O)cc1)C(=O)N[C@@H](CCCNC(=N)N)C(=O)N[C@@H](CC(C)C)C(=O)O)[C@@H](C)O | 90.8% and 92.9% | 90 | 76.6 | 82.2 | 58.6 | 72.7 | 75.1 | 94.9
9 | COc1cc2nc(N3CCN(C(=O)C4CCCO4)CC3)nc(N)c2cc1OC (stereo not given) [Terazosin HCl] | 97.7% and 96.9% | 96.6 | 99.5 | 102 | 101 | 99.2 | 103 | 104
10 | CC12CCC(CC1=O)C2(C)C (stereo not drawn) [(+)-Camphor] | 94.2% and 102% | 101 | 96.2 | 99.9 | 99.3 | 99.8 | 103 | 92.2
